Source: the supplement of paper PMC11732987, “Enantioselective OTUD7B fragment discovery through chemoproteomics screening and high-throughput optimisation” (Communications Chemistry, 2025)

Columns and labels:
Experiment in all cases: log2 ratio of Biotin-Ahx-Ub-VS probe labelling (fragment/DMSO); higher = less target engagement (more negative = stronger competition), active = hit call of the paper (q ≤ 0.05, log2 ratio ≤ -1)
Settings in all cases: compound concentration: 200 uM; treatment time: 3 h
ALG13 = biological target: T1, ALG13 (UniProt Q9NP73)
T1 sequence (whole entry): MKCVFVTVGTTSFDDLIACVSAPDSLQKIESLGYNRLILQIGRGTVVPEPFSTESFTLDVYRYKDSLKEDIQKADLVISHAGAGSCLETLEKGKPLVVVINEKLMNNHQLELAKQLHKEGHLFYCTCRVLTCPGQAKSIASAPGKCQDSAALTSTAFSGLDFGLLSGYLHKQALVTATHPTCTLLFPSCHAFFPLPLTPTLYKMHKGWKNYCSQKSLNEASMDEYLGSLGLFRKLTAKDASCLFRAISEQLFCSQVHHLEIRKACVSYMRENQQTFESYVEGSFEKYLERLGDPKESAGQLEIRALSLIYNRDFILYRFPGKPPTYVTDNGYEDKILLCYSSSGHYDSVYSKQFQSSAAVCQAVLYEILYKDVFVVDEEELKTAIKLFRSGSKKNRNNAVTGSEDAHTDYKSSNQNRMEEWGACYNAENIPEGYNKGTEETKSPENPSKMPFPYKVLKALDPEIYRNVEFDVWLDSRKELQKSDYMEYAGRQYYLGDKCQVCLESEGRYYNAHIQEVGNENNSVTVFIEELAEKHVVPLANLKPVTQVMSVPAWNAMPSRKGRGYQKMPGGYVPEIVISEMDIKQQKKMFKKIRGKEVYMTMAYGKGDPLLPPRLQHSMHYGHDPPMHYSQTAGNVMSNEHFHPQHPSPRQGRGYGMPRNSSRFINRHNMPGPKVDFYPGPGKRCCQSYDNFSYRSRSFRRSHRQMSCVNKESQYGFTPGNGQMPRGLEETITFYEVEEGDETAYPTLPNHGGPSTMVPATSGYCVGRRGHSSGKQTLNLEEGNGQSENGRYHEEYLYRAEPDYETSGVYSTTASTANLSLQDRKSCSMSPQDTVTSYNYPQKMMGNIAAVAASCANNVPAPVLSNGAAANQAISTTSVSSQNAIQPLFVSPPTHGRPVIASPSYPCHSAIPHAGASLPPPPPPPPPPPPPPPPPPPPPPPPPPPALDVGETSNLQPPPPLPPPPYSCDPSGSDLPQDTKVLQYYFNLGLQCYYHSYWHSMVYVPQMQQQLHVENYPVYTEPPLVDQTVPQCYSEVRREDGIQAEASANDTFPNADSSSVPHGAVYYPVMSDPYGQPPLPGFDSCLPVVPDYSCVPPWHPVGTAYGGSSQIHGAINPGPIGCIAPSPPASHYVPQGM
Outline: (§1)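 Average log2 ratios of fragment over vehicle were obtained by unpaired t-test from global-median-normalised Spectronaut label-free quantities. Proteins with ≥2 unique peptides were included. HEK293T lysate (495 µg per sample) was treated in triplicate with fragment at 200 µM or vehicle for 3 h, then with Biotin-Ahx-Ub-VS at 0.5 µM final for 1 h, and labelled DUBs were NeutrAvidin-enriched and run by diaPASEF LC-MS/MS.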

ATXN3 = ATXN3 (UniProt P54252)
Outline: as §1

BAP1 = biological target: T2, BAP1 (UniProt Q92560)
T2 sequence (whole entry): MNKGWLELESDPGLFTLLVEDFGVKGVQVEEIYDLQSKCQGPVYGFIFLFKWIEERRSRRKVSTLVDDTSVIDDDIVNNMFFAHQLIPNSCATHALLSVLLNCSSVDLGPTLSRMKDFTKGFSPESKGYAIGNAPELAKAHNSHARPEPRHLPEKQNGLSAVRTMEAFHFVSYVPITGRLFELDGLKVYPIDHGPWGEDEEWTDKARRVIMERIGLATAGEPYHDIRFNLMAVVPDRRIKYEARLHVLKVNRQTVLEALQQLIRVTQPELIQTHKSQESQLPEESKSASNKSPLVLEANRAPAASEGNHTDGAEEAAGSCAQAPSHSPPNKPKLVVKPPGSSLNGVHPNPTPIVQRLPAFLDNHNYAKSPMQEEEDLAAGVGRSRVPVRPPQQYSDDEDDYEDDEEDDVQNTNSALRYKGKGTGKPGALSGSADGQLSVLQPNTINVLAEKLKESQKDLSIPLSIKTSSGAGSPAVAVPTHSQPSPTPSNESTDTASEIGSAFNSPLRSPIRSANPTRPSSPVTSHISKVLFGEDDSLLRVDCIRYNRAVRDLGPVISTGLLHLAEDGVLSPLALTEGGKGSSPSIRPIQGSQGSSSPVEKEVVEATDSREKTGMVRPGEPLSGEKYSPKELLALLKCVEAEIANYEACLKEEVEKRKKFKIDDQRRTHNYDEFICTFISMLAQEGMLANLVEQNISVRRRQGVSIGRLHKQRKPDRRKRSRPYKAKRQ
Outline: as §1

EIF3F = EIF3F (UniProt O00303)
Outline: as §1

EIF3H = EIF3H (UniProt O15372)
Outline: as §1

FAM105A = biological target: T3, FAM105A (UniProt Q9NUU6)
T3 sequence (whole entry): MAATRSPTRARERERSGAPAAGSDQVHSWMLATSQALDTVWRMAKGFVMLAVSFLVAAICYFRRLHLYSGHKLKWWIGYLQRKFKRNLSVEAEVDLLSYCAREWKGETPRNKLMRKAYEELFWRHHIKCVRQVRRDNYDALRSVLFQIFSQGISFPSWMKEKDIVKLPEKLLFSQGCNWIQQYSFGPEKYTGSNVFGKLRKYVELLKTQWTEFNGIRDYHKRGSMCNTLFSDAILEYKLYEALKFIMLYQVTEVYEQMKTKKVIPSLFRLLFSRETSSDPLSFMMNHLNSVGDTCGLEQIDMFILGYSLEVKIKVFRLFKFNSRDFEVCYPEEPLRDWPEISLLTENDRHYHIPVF
Outline: as §1

OTUB1 = OTUB1 (UniProt Q96FW1)
Outline: as §1

OTUD4 = biological target: T4, OTUD4 (UniProt Q01804)
T4 sequence (whole entry): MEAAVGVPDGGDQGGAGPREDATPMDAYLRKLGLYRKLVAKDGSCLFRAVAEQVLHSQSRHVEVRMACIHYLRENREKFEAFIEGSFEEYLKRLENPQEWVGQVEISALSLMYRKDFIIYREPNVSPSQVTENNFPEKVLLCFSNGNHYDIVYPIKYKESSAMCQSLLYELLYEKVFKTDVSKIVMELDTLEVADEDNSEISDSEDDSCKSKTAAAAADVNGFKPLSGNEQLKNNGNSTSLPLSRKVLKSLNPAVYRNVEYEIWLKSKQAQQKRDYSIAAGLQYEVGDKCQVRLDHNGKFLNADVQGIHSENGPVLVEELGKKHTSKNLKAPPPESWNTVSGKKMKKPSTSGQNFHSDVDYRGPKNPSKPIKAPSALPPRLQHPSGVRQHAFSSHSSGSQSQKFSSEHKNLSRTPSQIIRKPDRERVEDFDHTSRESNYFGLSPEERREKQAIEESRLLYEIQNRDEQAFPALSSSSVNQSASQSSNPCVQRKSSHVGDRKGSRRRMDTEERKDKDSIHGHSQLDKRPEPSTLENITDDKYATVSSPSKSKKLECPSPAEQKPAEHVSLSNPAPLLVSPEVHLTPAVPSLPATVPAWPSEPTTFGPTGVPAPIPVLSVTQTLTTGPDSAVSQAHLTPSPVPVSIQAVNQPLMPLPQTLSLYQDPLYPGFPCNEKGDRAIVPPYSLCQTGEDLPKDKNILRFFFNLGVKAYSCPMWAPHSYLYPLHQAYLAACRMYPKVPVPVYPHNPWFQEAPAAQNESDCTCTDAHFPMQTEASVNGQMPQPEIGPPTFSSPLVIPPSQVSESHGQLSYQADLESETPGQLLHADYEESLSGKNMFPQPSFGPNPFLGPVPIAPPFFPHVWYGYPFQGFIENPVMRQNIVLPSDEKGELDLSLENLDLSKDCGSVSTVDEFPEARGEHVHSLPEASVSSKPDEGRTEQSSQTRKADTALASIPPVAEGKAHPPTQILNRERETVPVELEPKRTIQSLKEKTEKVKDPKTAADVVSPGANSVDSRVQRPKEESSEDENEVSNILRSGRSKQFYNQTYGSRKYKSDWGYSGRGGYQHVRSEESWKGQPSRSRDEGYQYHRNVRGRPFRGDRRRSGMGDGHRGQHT
Outline: as §1

OTUD5 = biological target: T5, OTUD5 (UniProt Q96G74)
T5 sequence (whole entry): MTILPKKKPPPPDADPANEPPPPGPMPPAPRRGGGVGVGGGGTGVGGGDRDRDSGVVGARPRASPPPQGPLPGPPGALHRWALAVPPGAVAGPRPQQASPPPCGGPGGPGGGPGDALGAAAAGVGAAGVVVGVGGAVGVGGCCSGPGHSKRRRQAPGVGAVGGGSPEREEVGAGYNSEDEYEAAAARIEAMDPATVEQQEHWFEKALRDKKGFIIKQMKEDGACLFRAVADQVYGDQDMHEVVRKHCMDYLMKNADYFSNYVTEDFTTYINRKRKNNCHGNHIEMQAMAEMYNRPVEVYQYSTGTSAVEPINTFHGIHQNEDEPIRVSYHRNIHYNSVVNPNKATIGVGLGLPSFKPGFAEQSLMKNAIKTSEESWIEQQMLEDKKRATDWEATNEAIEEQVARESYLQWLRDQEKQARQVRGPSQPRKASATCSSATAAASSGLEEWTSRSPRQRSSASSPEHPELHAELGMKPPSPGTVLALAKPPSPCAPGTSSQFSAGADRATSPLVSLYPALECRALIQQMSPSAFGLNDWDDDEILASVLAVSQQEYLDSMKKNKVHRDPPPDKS
Outline: as §1

Measured: log2 ratio of Biotin-Ahx-Ub-VS probe labelling

Sequence of EIF3H (O15372 whole entry): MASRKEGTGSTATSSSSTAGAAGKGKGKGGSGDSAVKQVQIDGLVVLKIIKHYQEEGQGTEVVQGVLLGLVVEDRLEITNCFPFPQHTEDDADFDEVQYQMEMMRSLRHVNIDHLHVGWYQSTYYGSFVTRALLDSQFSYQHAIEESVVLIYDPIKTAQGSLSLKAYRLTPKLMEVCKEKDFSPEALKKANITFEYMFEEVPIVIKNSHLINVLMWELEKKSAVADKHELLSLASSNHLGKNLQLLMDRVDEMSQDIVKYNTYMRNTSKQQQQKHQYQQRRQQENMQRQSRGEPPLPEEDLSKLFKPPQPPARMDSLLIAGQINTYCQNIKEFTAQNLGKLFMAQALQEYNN
Sequence of ATXN3 (P54252 whole entry): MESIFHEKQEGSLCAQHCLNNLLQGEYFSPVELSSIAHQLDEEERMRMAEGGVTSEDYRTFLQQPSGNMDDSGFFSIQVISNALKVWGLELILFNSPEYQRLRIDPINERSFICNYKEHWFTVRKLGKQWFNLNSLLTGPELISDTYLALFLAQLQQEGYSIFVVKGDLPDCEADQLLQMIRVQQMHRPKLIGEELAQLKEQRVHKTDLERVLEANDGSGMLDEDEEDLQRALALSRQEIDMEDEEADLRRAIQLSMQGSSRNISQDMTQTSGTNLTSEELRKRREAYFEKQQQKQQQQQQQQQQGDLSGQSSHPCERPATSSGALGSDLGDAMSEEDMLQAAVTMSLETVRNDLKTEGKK
Sequence of OTUB1 (Q96FW1 whole entry): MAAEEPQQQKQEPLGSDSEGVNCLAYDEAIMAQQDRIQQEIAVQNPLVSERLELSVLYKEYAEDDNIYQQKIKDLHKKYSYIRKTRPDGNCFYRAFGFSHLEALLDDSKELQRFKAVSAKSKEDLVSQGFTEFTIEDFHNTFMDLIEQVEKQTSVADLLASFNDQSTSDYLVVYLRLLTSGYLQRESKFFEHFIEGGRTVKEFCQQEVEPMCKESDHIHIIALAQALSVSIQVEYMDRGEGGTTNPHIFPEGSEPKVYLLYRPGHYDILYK
Sequence of EIF3F (O00303 whole entry): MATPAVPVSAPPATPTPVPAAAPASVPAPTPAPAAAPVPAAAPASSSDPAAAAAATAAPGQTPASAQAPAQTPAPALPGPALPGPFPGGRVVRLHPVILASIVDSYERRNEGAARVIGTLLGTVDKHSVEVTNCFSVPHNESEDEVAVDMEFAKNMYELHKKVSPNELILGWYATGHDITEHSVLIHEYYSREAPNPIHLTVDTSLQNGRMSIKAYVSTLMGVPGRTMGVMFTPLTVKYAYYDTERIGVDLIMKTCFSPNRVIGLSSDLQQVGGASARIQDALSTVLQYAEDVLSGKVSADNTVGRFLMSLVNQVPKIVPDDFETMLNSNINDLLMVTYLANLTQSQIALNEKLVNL

O=C(CCl)N1CCc2nc[nH]c2C1c1ccc(Cl)cc1 (centres undefined)
active: BAP1 -1.65 | OTUD5 -1.26
inactive: ALG13 -0.0235 | ATXN3 -0.508 | EIF3F -0.277 | EIF3H 0.263 | FAM105A 0.102 | OTUB1 0.00111 | OTUD4 -0.508
